This is part of a sample that, as a whole, favours compounds with a hit. Of some 83,000 tested, about 20% had one in any assay.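 Growth was measured after 48 h exposure to one concentration of compound in 96-well plates. Values under 10 count as active.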 Unmarked numbers belong to inactive results. The source made the active and inactive calls.

The test system of one experiment is A549/ATCC NSCLC. As to the kind of experiment: NCI-60 one-dose screen, 48 h (100 = growth as untreated, 0 = no growth, -100 = all killed). The conditions noted are these: 10 µM unless noted.
Regarding `N=C(N)c1ccc(-c2cc(Cl)cc(Cl)c2)cn1`, the growth is 93.9%.

With `COc1cc(-c2nn(-c3cccc(NC(=O)c4cccc(C(F)(F)F)c4)c3)cc2-c2ccncc2)ccc1Cl`, the growth was 7.4% (active).

On to `CN(C)c1oc(C2OC2c2ccccc2)nc1C#N` (stereo not drawn), for which the growth is 90.8%.

`O=C(NNC(=O)N1c2ccccc2C=Cc2ccccc21)c1ccccc1`: the growth is 103%.

Take `Cc1ccc(N2CCN(C(C)C(N)=O)CC2)cc1` (stereo not drawn): the growth is 113%.

For the compound `C=C(C)[C@@H]1C[C@H](O)Cc2cc(F)ccc2N1`, the growth was 97.5%.

Regarding `c1ccc(-c2nnc(-c3ccccn3)s2)nc1`, the growth was 102%.

On to `C=C1CCC2C(C)(CO)C(O)CCC2(C)C1C/C=C1/C(=O)OCC1Oc1ccccc1C` (stereo not drawn), for which the growth is 89.1%.

For `Cc1ccc(S(=O)(=O)C2=C3C(=C(c4ccccc4)c4ccccc43)CN(S(=O)(=O)c3ccc(C)cc3)C2)cc1`, the growth was 70.9%.

`COc1cc(C(=O)/C=C/c2c(C)n([O-])c3ccc(C(F)(F)F)cc3[n+]2=O)cc(OC)c1OC`: the growth is 94.1%.

With `COc1ccc(C(=O)n2nc(/C=C/c3ccc(O)c(OC)c3)cc2/C=C/c2ccc(O)c(OC)c2)cc1`, the growth was 3.98% (active).

Take `COc1cc(/C=N\NC(=O)CN2CCN(c3cc4c(cc3F)c(=O)c(C(=O)N/N=C/c3cc(OC)c(OC)c(OC)c3)cn4C3CC3)CC2)cc(OC)c1OC`: the growth was 73.4%.

On to `CCCCCCN1CSC(=S)N(CCCCCC)C1`, for which the growth is 101%.

In the case of `Cc1csc(NC(c2ccc(Br)cc2)c2c(C)nc3ccccn23)n1` (stereo not drawn), the growth was 87.6%.

Consider `Fc1ccc(Nc2nc(NCCNc3ccnc4cc(Cl)ccc34)nc(N3CCOCC3)n2)cc1`, for which the growth is 55.7%.

`Cc1ccc(-c2nc(C#N)c(S(=O)(=O)n3nc(-c4ccccc4)cc3N)o2)cc1`: the growth was 94.4%.

Turning to `CCOC(=O)c1ccc2c(c1)c1c(C)c3cccnc3c(C)c1n2C`, the growth was 67.7%.

As for `COc1ccc(-c2nc(SCCC(C)C)nc(Nc3ccc(F)c(Cl)c3)c2C#N)cc1`, the growth was 58.9%.

For `N[C@@H]1CCN(C(=O)c2cc3cc(Cl)c(F)c(F)c3[nH]2)C1`, the growth was 93.6%.

Regarding `CC(C)(C)c1[nH]nc2c1C(c1cc3ccccc3[nH]c1=O)Nc1cc(C(=O)Nc3ccc(Cl)cc3)ccc1N2` (stereo not drawn), the growth is 89.6%.

Regarding `Cc1ccc(S(=O)(=O)NCCNc2nccc(-c3c(-c4cccc(N)c4)nc4sccn34)n2)cc1`, the growth is 87.4%.

For `CN(C)c1ncnc2c1ccn2C1OC(CO)C(O)C1O` (stereo not drawn), the growth is 61.4%.

`C/C(=C\c1ccc(OCC(=O)O)c(Cl)c1Cl)[N+](=O)[O-]`: the growth is 93.8%.

In the case of `COc1ccc(/C=C/c2c(C(C)=O)c(C)nc3ccccc23)cc1`, the growth is 80.6%.

In the case of `COc1ccc(Nc2nn3c(C)cc(C)nc3c2C(=O)Nc2ccc(C)cc2)c(OC)c1`, the growth is 93.5%.

For the compound `Cc1[nH]c2ccc(F)cc2c1CCNC(=O)C1CCN(C(=O)c2ccccc2)C1` (stereo not drawn), the growth is 97.8% [25 µM].

On to `N#Cc1c(Nc2ccccc2)nc2n(c1=O)-c1ccccc1Sc1ccccc1-2`, for which the growth is 78.8%.

For the compound `C=C1CC2(OC1=O)C(=O)N(CCCN1C(=O)C3(CC(=C)C(=O)O3)c3ccccc31)c1ccccc12` (stereo not drawn), the growth was 83.1%.

In the case of `C=C(C)[C@@H]1CC[C@]2(C(=O)O)CC[C@]3(C)[C@H](CC[C@@H]4[C@@]5(C)C[C@@H](CC#Cc6ccc(C(F)(F)F)cc6)[C@H](O)C(C)(C)[C@@H]5CC[C@]43C)[C@@H]12`, the growth is 10.3%.

`CCCCCCCCC(C)OC(=O)c1nn(C(C)=O)c2ccccc12` (stereo not drawn): the growth is 94.1%.

With `Oc1ccc2cc(Br)ccc2c1-c1c(O)ccc2cc(Br)ccc12`, the growth is 44%.

Regarding `COc1ccc(-c2cn(-c3cccc(C(=O)/C=C/c4cc(OC)c(OC)c(OC)c4)c3)c(=O)[nH]2)cc1OC`, the growth was 89.5%.

Regarding `N/C(=N\C(N)=N\c1nc2ccccc2s1)c1cccc(Br)c1`, the growth is -40.6% (active).

`c1cc2[nH]ncc2cc1-c1nc2ccc3[nH]ncc3c2c2c1CCC2`: the growth was 39.4%.

Consider `O=C(Nc1ccc(Cl)c(Cl)c1)NS(=O)(=O)c1cnccc1Oc1ccc(F)cc1`, for which the growth was 28%.

Regarding `Cc1ccc(C(=O)NCCCNc2nccc(-n3ccc4cccnc43)n2)cc1`, the growth is 93.4%.

In the case of `CC(C)(C)n1cc(-c2ccnc(NCCCNS(=O)(=O)c3ccccc3)c2)c(-c2cccc(O)c2)n1`, the growth is 38%.

On to `COc1ccc(C(=O)c2cc(OC)c(OC)c(OC)c2OC)cc1O`, for which the growth was 50.6%.

As to `C=C1C(=O)O[C@@H]2[C@@H]3O[C@@](C)(CC/C=C(\C)CCC[C@@H]2C)[C@H](O)C[C@@H]13`, the growth is 95.3%.

The next experiment deals with 786-0 renal. The experiment is described as above. Particulars: 10 µM unless noted.
Consider `N=C(N)c1ccc(-c2cc(Cl)cc(Cl)c2)cn1`, for which the growth was 95.3%.

As to `COc1cc(-c2nn(-c3cccc(NC(=O)c4cccc(C(F)(F)F)c4)c3)cc2-c2ccncc2)ccc1Cl`, the growth is 29.8%.

On to `CN(C)c1oc(C2OC2c2ccccc2)nc1C#N` (stereo not drawn), for which the growth is 102%.

As for `O=C(NNC(=O)N1c2ccccc2C=Cc2ccccc21)c1ccccc1`, the growth was 103%.

As for `Cc1ccc(N2CCN(C(C)C(N)=O)CC2)cc1` (stereo not drawn), the growth was 103%.

Regarding `C=C(C)[C@@H]1C[C@H](O)Cc2cc(F)ccc2N1`, the growth was 105%.

In the case of `c1ccc(-c2nnc(-c3ccccn3)s2)nc1`, the growth was 78.9%.

With `C=C1CCC2C(C)(CO)C(O)CCC2(C)C1C/C=C1/C(=O)OCC1Oc1ccccc1C` (stereo not drawn), the growth was 98%.

Consider `Cc1ccc(S(=O)(=O)C2=C3C(=C(c4ccccc4)c4ccccc43)CN(S(=O)(=O)c3ccc(C)cc3)C2)cc1`, for which the growth is 5.02% (active).

As to `COc1cc(C(=O)/C=C/c2c(C)n([O-])c3ccc(C(F)(F)F)cc3[n+]2=O)cc(OC)c1OC`, the growth was 101%.

In the case of `COc1ccc(C(=O)n2nc(/C=C/c3ccc(O)c(OC)c3)cc2/C=C/c2ccc(O)c(OC)c2)cc1`, the growth is 2.92% (active).

Regarding `COc1cc(/C=N\NC(=O)CN2CCN(c3cc4c(cc3F)c(=O)c(C(=O)N/N=C/c3cc(OC)c(OC)c(OC)c3)cn4C3CC3)CC2)cc(OC)c1OC`, the growth is 54.9%.

For `CCCCCCN1CSC(=S)N(CCCCCC)C1`, the growth was 99.4%.

In the case of `Cc1csc(NC(c2ccc(Br)cc2)c2c(C)nc3ccccn23)n1` (stereo not drawn), the growth was 90.4%.

As to `Fc1ccc(Nc2nc(NCCNc3ccnc4cc(Cl)ccc34)nc(N3CCOCC3)n2)cc1`, the growth was 53.6%.

As to `Cc1ccc(-c2nc(C#N)c(S(=O)(=O)n3nc(-c4ccccc4)cc3N)o2)cc1`, the growth was 84%.

Turning to `CCOC(=O)c1ccc2c(c1)c1c(C)c3cccnc3c(C)c1n2C`, the growth is 51.3%.

`COc1ccc(-c2nc(SCCC(C)C)nc(Nc3ccc(F)c(Cl)c3)c2C#N)cc1`: the growth was 45.4%.

As to `N[C@@H]1CCN(C(=O)c2cc3cc(Cl)c(F)c(F)c3[nH]2)C1`, the growth is 86.6%.

As to `CC(C)(C)c1[nH]nc2c1C(c1cc3ccccc3[nH]c1=O)Nc1cc(C(=O)Nc3ccc(Cl)cc3)ccc1N2` (stereo not drawn), the growth was 66.1%.

For the compound `Cc1ccc(S(=O)(=O)NCCNc2nccc(-c3c(-c4cccc(N)c4)nc4sccn34)n2)cc1`, the growth was 96.3%.

Turning to `CN(C)c1ncnc2c1ccn2C1OC(CO)C(O)C1O` (stereo not drawn), the growth was 34.8%.

Turning to `C/C(=C\c1ccc(OCC(=O)O)c(Cl)c1Cl)[N+](=O)[O-]`, the growth was 117%.

For `COc1ccc(/C=C/c2c(C(C)=O)c(C)nc3ccccc23)cc1`, the growth is 94.9%.

Turning to `COc1ccc(Nc2nn3c(C)cc(C)nc3c2C(=O)Nc2ccc(C)cc2)c(OC)c1`, the growth is 90.9%.

With `Cc1[nH]c2ccc(F)cc2c1CCNC(=O)C1CCN(C(=O)c2ccccc2)C1` (stereo not drawn), the growth was 89.9% [25 µM].

As for `N#Cc1c(Nc2ccccc2)nc2n(c1=O)-c1ccccc1Sc1ccccc1-2`, the growth is 90.2%.

Regarding `C=C1CC2(OC1=O)C(=O)N(CCCN1C(=O)C3(CC(=C)C(=O)O3)c3ccccc31)c1ccccc12` (stereo not drawn), the growth is 20.1%.

Regarding `C=C(C)[C@@H]1CC[C@]2(C(=O)O)CC[C@]3(C)[C@H](CC[C@@H]4[C@@]5(C)C[C@@H](CC#Cc6ccc(C(F)(F)F)cc6)[C@H](O)C(C)(C)[C@@H]5CC[C@]43C)[C@@H]12`, the growth was 19.2%.

Take `CCCCCCCCC(C)OC(=O)c1nn(C(C)=O)c2ccccc12` (stereo not drawn): the growth is 97.3%.

For the compound `Oc1ccc2cc(Br)ccc2c1-c1c(O)ccc2cc(Br)ccc12`, the growth is 77.8%.

Turning to `COc1ccc(-c2cn(-c3cccc(C(=O)/C=C/c4cc(OC)c(OC)c(OC)c4)c3)c(=O)[nH]2)cc1OC`, the growth is 80.2%.

In the case of `N/C(=N\C(N)=N\c1nc2ccccc2s1)c1cccc(Br)c1`, the growth is 98.4%.

As to `c1cc2[nH]ncc2cc1-c1nc2ccc3[nH]ncc3c2c2c1CCC2`, the growth was 49.7%.

As to `O=C(Nc1ccc(Cl)c(Cl)c1)NS(=O)(=O)c1cnccc1Oc1ccc(F)cc1`, the growth is 83.9%.

For the compound `Cc1ccc(C(=O)NCCCNc2nccc(-n3ccc4cccnc43)n2)cc1`, the growth is 93.7%.

Turning to `CC(C)(C)n1cc(-c2ccnc(NCCCNS(=O)(=O)c3ccccc3)c2)c(-c2cccc(O)c2)n1`, the growth was 25.8%.

For the compound `COc1ccc(C(=O)c2cc(OC)c(OC)c(OC)c2OC)cc1O`, the growth is 51%.

Regarding `C=C1C(=O)O[C@@H]2[C@@H]3O[C@@](C)(CC/C=C(\C)CCC[C@@H]2C)[C@H](O)C[C@@H]13`, the growth is 79.1%.

The values above are taken from PubChem BioAssay (NCI).
